Screening data from PubChem BioAssay.
An excerpt weighted towards active compounds, which were near 20% of everything screened.
Pf growth 48h – inhibits P. falciparum growth in the first generation, 48 h; P. falciparum luciferase growth in erythrocytes, 48 h; Potency, µM (titrated, usually from 28.7 µM), for inactives: at the top dose activity change, negative = inhibition, most hits filed as inhibitors; actives 5.9% (n = 310,000); also: potency is read from the fitted curve at half-maximal effect; % is scaled to controls: 0 for no effect and ±100 for the full control effect
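Cell-based growth assay: transgenic P. falciparum expressing firefly luciferase, cultured in red cells within RPMI 1640 containing 0.5% w/v Albumax, 24 mM bicarbonate and gentamycin. A drop in luciferase activity indicates inhibition.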
Pf growth 96h – inhibits malaria parasite growth, 96 h | P. falciparum luciferase reporter growth, 96 h | Potency, µM (titrated, usually from 28.7 µM), inactives show at the top dose activity change, negative = inhibition, usual class: inhibitors | actives 6.9% (n = 320,000) | AID 504834; also: potency is read from the fitted curve at half-maximal effect; % is scaled to controls: 0 for no effect and ±100 for the full control effect
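Two parasite generations (96 h, 37 C, 5% CO2) of compound exposure in infected erythrocytes (0.05% parasitemia, 2% hematocrit). Luciferase-reporter P. falciparum; decreased luminescence indicates inhibited growth, aimed at apicoplast-acting delayed death.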
Shiga toxin inh – blocks Shiga toxin action in Vero cells | inhibition, % at 38.7 µM | actives 9.2% (n = 290,000) | AID 2315 | Vero cells, Shiga toxin protein synthesis inhibition reporter; in the data active = inhibition mostly above about 28%, no sharp cut-off; inactive = mostly below about 43%; also: 0% is about no effect
CHX counter – counter-screen hit for Shiga toxin inhibitors, cycloheximide; cell reporter, cycloheximide protein synthesis inhibition counterscreen; max response, %; actives 12% (n = 300,000); in the data active = max response mostly above about 13%, no sharp cut-off; inactive = mostly below about 14%; also: read at 38.3 µM for the half of the compounds with a filed dose; 0% is about no effect
HCMV antiviral – human cytomegalovirus inhibition; HFF cells, HCMV-luciferase reporter, 72 h; active compounds read low; activity change, negative = inhibition, % at 57.5 µM; actives 4.5% (n = 410,000); AID 1259415; in the data active = activity change below about -60%; inconclusive = no clear call, values can overlap the other calls; inactive = above about -39%; also: % is scaled to controls: 0 for no effect and ±100 for the full control effect
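After 16 h attachment at 37C, HFF cells received test compound and HCMV-luciferase (1 PFU/cell); reporter luminescence read 72 h later, data normalized against buffer-only and known inhibitor Salinomycin.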
Active calls of the source: *; i = inactive; ? = inconclusive; / = no result given. Unless noted, calls follow the shape of the dose curve; as a rule, active = well fitted inhibition curve with a large enough effect; inconclusive = small, poorly fitted or top-dose-only effect, or another doubt; inactive = no such curve, though single readings can be large or run the other way.

SMILES	Pf growth 48h	Pf growth 96h	Shiga toxin inh	CHX counter	HCMV antiviral
CCN1C[C@@H]2[C@@H]3C(=O)N(Cc4ccccc4)C(=O)[C@@H]3[C@](CC)(C1=O)N2C(=O)c1ccc(C(F)(F)F)cc1	/	/	/	/	26.9
Cc1ccccc1-c1nnc(SCC(=O)N2CCCCC2)o1	/	/	/	/	50.9
COc1ccc(CN2CCC[C@]3(N[C@H](c4ccc(C(F)(F)F)cc4)[C@@H]4C(=O)N(Cc5ccccc5)C(=O)[C@@H]43)C2=O)cc1	/	/	/	/	1.8
COc1ccc(NC(=O)N2CCc3ccccc3C2)cc1OC	-1.9%	?	9.1	8.5	-5.7
Cc1cccc(OCCCN2CCOCC2)c1C	34.1%	6.57µM*	16.6	8.3	45.8
O=C(N/N=C/c1ccccn1)c1ccccc1	?	18.3%	70.5*	47.8*	30.1
NC(=O)C1CCN(C(=O)c2ccc([N+](=O)[O-])cc2NC(=O)c2cccs2)CC1	35.7%	20.1%	19.1	-0.9	11.7
CC(C)N1CCN(Cc2ccccc2C(F)(F)F)CC1CCO (centres undefined)	5.2%	-1.8%	-23.8	-2.0	-33.5
CCOn1c(=O)c(-c2ccc(OC)cc2)[n+]([O-])c2ccccc21	46.2%	-8.1%	20.9	1.9	55.8
COc1ccc(COC(=O)c2ccc(C)c(S(=O)(=O)N3CCOCC3)c2)cc1F	?	10.4µM*	/	/	-29.9
CCCc1cc(C(=O)Nc2ccn(Cc3ccc(C)cc3)n2)no1	?	-14.0%	20.9	1.0	-31.4
Nn1c(-c2cccc([N+](=O)[O-])c2)nc2ccccc2c1=O	-18.2%	9.1%	-7.2	0.9	-5.5
Cc1ccc(C(C)C)c(OCCNC(=S)Nc2cccc3ccccc23)c1	9.28µM*	?	21.9	8.8	-24.8
O=C(NC1(C(=O)NC2CCCC2)CCCCC1)c1ccc2c(c1)OCO2	-16.8%	9.28µM*	-19.4	-4.4	0.9
CC1(C(=O)O)CCCN1C(=O)c1cccc(C(F)(F)F)c1 (centres undefined)	/	/	/	/	2.5
O=C(Nc1ccc(N2CCN(C(=O)c3ccccc3)CC2)cc1)c1cccs1	-13.5%	27.2%	30.0	4.0	73.7
NC(=O)C1CC(=O)N(c2ccc(OCc3c(F)cccc3Cl)cc2)C1 (centres undefined)	-2.3%	7.1%	19.9	9.8	?
CCSc1ccc([C@@H]2[C@H]3C(=O)N(C)C(=O)[C@H]3[C@]3(C(=O)OC)CCCCN23)cc1	11.7µM*	?	/	/	18.2
CCOc1ccc(-c2cc(NC(=O)Nc3cccc(C(C)=O)c3)c(C(=O)OC)s2)cc1	/	/	/	/	49.3
C/C(=N\Nc1ccc(F)cc1F)c1cccs1	19.6%	12.4%	63.7	35.2*	/
CCN1C(=O)/C(=C2\SC(=S)N(NC(=O)c3cccnc3)C2=O)c2ccccc21	22.8%	-3.4%	8.0	-3.0	-10.6
Cc1ccc(Cn2c(C(=O)NCCCN3CCOCC3)cc3sccc32)cc1	11.7µM*	115.6%	-8.6	-4.4	/
COc1ccccc1NC(=O)CSc1nnc(CC(=O)Nc2ccccc2C)n1C	-1.0%	55.1%	-3.8	-0.7	-29.9
c1ccc(-c2nc(C3CCCCC3)c3ccccc3n2)cc1	21.9%	138.3%	/	/	-15.7
O/N=C(\c1ccccn1)C1CC1c1ccccc1 (centres undefined)	5.2%	?	-13.0	11.5	-79.4*
SMILES	Pf growth 48h	Pf growth 96h	Shiga toxin inh	CHX counter	HCMV antiviral
Cn1cc(CNC(=O)c2ccc3nc(Cc4ccccc4F)oc3c2)cn1	29.8%	13.4%	89.3*	59.4*	85.5
CCCCn1c(N)c(N(CC(C)C)C(=O)C2CC(=O)N(c3ccc4c(c3)OCCO4)C2)c(=O)[nH]c1=O (centres undefined)	-28.6%	0.3%	/	/	-20.9
COc1ccc(Cc2nnc(SC(C)C(=O)Nc3ccc(C(N)=O)cc3)o2)cc1 (centres undefined)	1.1%	8.3%	/	/	-11.4
O=C(NCc1ccc(Cl)cc1)C(=O)NCC(c1cccs1)S(=O)(=O)c1cccs1 (centres undefined)	/	/	/	/	0.0
Cc1ccnc2c1ccc1cccnc12	1.17µM*	0.828µM*	/	/	-98.0*
Cc1ccc(C)c(Cn2c(-c3cccs3)nc3ccccc32)c1	/	/	/	/	-16.6
Cn1nc(C(F)(F)F)c(-c2ccc(Br)cc2)c1NC(=O)c1ccco1	?	?	-9.8	-0.7	?
CCOc1ccccc1NC(=S)Nc1ncccc1C	4.6%	91.2%	-3.0	9.4	-61.1*
Cc1cc(C)cc(OCC(=O)Nc2ccc3c(c2)OCO3)c1	22.5%	?	15.9	16.1	-31.7
CC1=C(C(=O)OC(C)C)C(c2cccc(F)c2)N2C(=O)C(C)SC2=N1 (centres undefined)	11.7µM*	?	-5.1	3.3	-15.7
CNC(=O)c1ccc(NC(=O)c2cc(S(=O)(=O)N(C)C)ccc2N2CCCC2)cc1	?	?	/	/	-100.2*
Cc1cnnn1-c1ccc(C(=O)CCl)cc1	8.2%	0.0%	-15.0	7.9	15.2
CCC(=O)Nc1c(C(=O)Nc2ccc3c(c2)OCCO3)oc2ccccc12	304.0%	i	88.1*	41.2	40.3
COc1cccc(C(C)(O)c2nc(-c3ccc(Cl)cc3)cs2)c1 (centres undefined)	/	/	/	/	11.4
Cc1ccc(-c2nc(NC(=O)CSc3nnc(C)s3)ns2)cc1	/	-32.0%	76.5*	22.9*	5.8
Cc1cc(C)c2c(CC(=O)NC(C)C)coc2c1	0.0%	149.4%	6.8	5.4	-61.2*
CC(C)C[C@H](NC(=O)[C@H](CC(C)C)NC(=O)[C@H](CCC(N)=O)NC(=O)[C@H](CO)NC(=O)[C@@H]1CCCN1C(=O)[C@H](CO)NC(=O)[C@H](CO)NC(=O)[C@@H](NC(=O)[C@H](Cc1cnc[nH]1)NC(=O)[C@H](CCC(=O)O)NC(=O)[C@H](Cc1ccc(O)cc1)NC(=O)[C@H](CCCCN)NC(=O)[C@H](CCC(N)=O)NC(=O)[C@H](Cc1ccc(O)cc1)NC(=O)[C@H](CC(=O)O)NC(=O)[C@@H](NC(=O)[C@@H]1CCCN1C(=O)[C@H](CC(=O)O)NC(=O)[C@H](CC(N)=O)NC(=O)[C@H](CC(=O)O)NC(=O)CNC(=O)[C@H](CC(=O)O)NC(=O)[C@@H]1CCCN1C(=O)[C@H](CCC(N)=O)NC(=O)[C@H](Cc1ccc(O)cc1)NC(=O)[C@H](C)NC(=O)[C@H](Cc1c[nH]c2ccccc12)NC(=O)[C@H](Cc1ccccc1)NC(=O)[C@@H](NC(=O)[C@@H](N)CO)[C@@H](C)O)[C@@H](C)O)[C@@H](C)O)C(=O)N[C@@H](C)C(=O)N1CCC[C@H]1C(=O)NCC(=O)N[C@@H](CC(=O)O)C(=O)N[C@@H](Cc1ccc(O)cc1)C(=O)O	/	/	-0.5	-8.8	/
N=c1c2c3c(sc2ncn1Cc1ccccc1)CCCC3	?	47.3%	-8.5	0.1	5.8
Nc1nc2c(ncn2[C@@H]2O[C@H](CNC(=O)[C@H](N)C3CCCCC3)[C@@H](O)[C@H]2O)c(=O)[nH]1	/	/	/	/	-1.6
C/C(=C\C(=O)c1cccnc1)Nc1ccc(O)cc1	/	-20.0%	26.2*	27.6*	6.6
Cn1c(=O)n(C)c2cc(/C=N/NC(N)=S)ccc21	-9.5%	33.1%	15.7	-3.9	23.5
O=S(=O)(c1cccs1)N1CCCc2cccc(O)c21	/	68.9%	80.4*	53.6*	18.5
COc1ccc(-c2noc(C3CCCN(C(=O)Nc4ccccc4F)C3)n2)cc1 (centres undefined)	73.1%	?	24.4	38.4*	-13.0
N/C(=N\OC(=O)Cc1ccccc1)c1cccnc1	4.9%	75.2%	36.6	20.6*	9.2
Cc1cc2c(c(=O)o1)C1O[C@](c3ccsc3)(Cc3ccccc31)O2	1.9µM*	?	i	-2.5	/
SMILES	Pf growth 48h	Pf growth 96h	Shiga toxin inh	CHX counter	HCMV antiviral
CCC(=O)c1ccc(OCC(=O)N2CCN(S(=O)(=O)c3ccc(Cl)s3)CC2)cc1	?	10.4µM*	/	/	-12.9
CCOC(=O)C1(CCc2ccccc2)CCN(C(=O)[C@@H]2C[C@@H](C)NC(=S)N2)CC1	?	?	15.2	13.3*	-0.7
Cc1cc(C(=O)Nc2c(C)n(C)n(-c3ccccc3)c2=O)c2ccccc2n1	-3.6%	41.2%	-13.4	-1.8	3.6
CC(C)=CCN1CCN(Cc2cccc3nonc23)CC1CCO (centres undefined)	3.8%	2.08µM*	-12.6	6.0	-30.7
CN1C(N)=NC(=O)/C1=C\c1ccc(Br)cc1	1.3%	-15.0%	40.6	13.3*	-11.3
C/C(=N\NC(=O)c1ccncc1)c1cccc(NC(=O)c2ccc(Cl)s2)c1	27.9%	42.0%	77.5*	30.7*	8.2
